Assay results from PubChem BioAssay (Tox21).
Inconclusive results are not listed. Calls of active or inactive are those of the source. The call rests on the fitted dose curve; in most records, active means well fitted curve in the direction sought with a large enough effect in the repeat runs; inconclusive means weak or mixed curves; inactive means no such curve, though single readings can be large; an effect the other way counts as inactive or inconclusive.

Columns and labels:
[1] = Caspase-3/7 induction in HepG2 cells by small molecules, qHTS assay (AID 1346978); further: nearly all actives have a fitted effect of over 15% in size
Outline: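 Caspase-3/7 induction was measured by Caspase-Glo 3/7 luminescence (30 min, room temperature) after a 17 hr compound exposure of wild-type HepG2 cells seeded at 2,000 per well and pre-incubated 5 hr.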

[2] = Caspase-3/7 induction in CHO-K1 cells by small molecules, qHTS cell viability counter screen (AID 1346979); further: nearly all actives have a fitted effect of over 35% in size
Outline: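 CellTiter-Fluor viability check, qHTS format: wild-type CHO-K1, 16hr compound treatment, 1hr reagent incubation, fluorescence read.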

[3] = Caspase-3/7 induction in CHO-K1 cells by small molecules, qHTS assay (AID 1346980); further: nearly all actives have a fitted effect of over 15% in size
Outline: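 Luminescent Caspase-Glo 3/7 read (30min, room temperature) quantified apoptosis induction. Cells were wild-type CHO-K1, treated with compound for 17hr at 37 C and 5% CO2.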

[4] = Caspase-3/7 induction in HepG2 cells by small molecules, qHTS cell viability counter screen (AID 1346981); further: series mostly up to about 92 µM; nearly all actives have a fitted effect of over 30% in size
Outline: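 Viability determined by CellTiter-Fluor fluorescence in HepG2 wells also used for the luminescent Caspase-Glo 3/7 read. Compounds were present for 16 hr at 37 C, 5% CO2 before reagent addition.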

[5] = target: Nuclear receptor subfamily 1 group I member 2 (Homo sapiens) (UniProt O75469); assay: Human pregnane X receptor (PXR) small molecule agonists, qHTS assay (AID 1346982); further: nearly all actives have a fitted effect of over 35% in size
Sequence of Nuclear receptor subfamily 1 group I member 2 (Homo sapiens) (O75469 whole entry, looked up): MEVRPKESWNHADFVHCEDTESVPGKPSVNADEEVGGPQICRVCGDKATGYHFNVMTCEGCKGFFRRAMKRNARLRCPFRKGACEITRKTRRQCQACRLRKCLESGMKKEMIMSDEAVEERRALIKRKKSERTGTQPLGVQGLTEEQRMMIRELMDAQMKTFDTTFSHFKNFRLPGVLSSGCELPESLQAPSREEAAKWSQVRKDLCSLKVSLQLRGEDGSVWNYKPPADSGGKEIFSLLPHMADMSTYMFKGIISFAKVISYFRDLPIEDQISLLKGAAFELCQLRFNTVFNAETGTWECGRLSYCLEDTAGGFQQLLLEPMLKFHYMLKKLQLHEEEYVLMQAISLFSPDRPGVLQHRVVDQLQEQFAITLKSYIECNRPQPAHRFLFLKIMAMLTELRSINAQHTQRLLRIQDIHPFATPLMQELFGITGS
Outline: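 Compound-induced hPXR transactivation of a CYP3A4 luciferase reporter was scored in HepG2 PXR-Luc cells over 24 hr at 37 C, 5% CO2, by luminescence.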

[6] = target: Cytochrome P450 2C9 (Homo sapiens) (UniProt P11712); assay: Cytochrome P450 Family 2 Subfamily C Member 9 (CYP2C9) small molecule antagonists: luciferase reporter qHTS assay (AID 1671198); further: nearly all actives have a fitted effect of over 50% in size; further: potency means the concentration at half of the fitted maximal effect
Sequence of Cytochrome P450 2C9 (Homo sapiens) (P11712 whole entry, looked up): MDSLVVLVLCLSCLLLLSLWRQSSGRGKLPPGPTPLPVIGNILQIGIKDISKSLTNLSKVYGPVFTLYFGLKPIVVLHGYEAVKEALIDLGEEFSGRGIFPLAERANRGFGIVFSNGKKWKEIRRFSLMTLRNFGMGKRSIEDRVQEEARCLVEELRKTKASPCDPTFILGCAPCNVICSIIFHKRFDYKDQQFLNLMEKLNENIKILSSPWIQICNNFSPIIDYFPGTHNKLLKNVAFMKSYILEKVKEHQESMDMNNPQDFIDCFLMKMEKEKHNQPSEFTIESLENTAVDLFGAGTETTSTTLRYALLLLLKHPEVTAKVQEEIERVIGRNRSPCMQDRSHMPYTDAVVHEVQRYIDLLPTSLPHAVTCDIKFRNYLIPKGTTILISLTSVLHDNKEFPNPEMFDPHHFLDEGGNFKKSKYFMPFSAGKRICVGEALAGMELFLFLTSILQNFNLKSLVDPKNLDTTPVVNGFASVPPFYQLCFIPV
Outline: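 Enzyme-substrate mix preincubated with compound 10 min at room temperature; reaction started with NADPH regeneration solution, 1 h 37C. Luminescent luciferin product read after 20 min detection reagent.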

[7] = target: Voltage-gated inwardly rectifying potassium channel KCNH2 (Homo sapiens) (UniProt Q12809); assay: Human Ether-a-go-go-Related Gene (hERG) channel small molecule antagonists: fluorescence cell-based qHTS assay (AID 1671200);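 further: hERG-expressing U2OS cells given a thallium stimulus after FluxOR II dye loading; series mostly up to about 77 µM; nearly all actives have a fitted effect of over 50% in size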
Sequence of Voltage-gated inwardly rectifying potassium channel KCNH2 (Homo sapiens) (Q12809 whole entry, looked up): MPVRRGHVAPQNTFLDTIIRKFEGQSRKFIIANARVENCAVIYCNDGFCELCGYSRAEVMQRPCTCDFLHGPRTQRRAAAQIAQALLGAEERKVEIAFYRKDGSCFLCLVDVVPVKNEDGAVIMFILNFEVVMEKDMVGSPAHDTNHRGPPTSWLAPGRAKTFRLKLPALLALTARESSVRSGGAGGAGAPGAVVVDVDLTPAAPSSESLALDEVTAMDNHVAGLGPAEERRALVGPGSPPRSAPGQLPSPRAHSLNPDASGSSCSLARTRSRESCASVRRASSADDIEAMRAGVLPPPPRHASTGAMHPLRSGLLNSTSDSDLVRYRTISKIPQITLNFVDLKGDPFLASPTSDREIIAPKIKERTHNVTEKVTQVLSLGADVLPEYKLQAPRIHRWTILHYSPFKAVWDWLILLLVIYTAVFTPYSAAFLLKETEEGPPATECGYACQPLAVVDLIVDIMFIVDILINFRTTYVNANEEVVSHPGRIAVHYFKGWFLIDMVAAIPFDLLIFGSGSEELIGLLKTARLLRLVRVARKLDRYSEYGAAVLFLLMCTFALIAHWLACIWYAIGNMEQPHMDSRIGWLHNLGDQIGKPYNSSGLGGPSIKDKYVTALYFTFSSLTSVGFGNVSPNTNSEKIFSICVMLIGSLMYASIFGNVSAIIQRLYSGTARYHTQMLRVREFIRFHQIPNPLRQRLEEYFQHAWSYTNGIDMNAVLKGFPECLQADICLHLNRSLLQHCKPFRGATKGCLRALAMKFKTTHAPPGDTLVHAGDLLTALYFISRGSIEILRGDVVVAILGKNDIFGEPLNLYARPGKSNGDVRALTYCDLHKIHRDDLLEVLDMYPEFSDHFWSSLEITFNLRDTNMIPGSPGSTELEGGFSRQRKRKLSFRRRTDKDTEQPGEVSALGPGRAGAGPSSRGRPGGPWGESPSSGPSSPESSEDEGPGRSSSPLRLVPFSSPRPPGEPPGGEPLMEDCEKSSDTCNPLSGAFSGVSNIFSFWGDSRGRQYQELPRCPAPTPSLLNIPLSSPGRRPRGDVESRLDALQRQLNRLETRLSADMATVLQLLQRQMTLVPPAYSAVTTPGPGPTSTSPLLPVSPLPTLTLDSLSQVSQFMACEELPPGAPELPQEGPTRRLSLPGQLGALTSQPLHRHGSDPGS
Outline: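 Kinetic two-minute fluorescence traces, sampled at 1 s, were collected following thallium stimulus of U2OS cells (1000 per well) that had been cultured overnight at 37 C and loaded with FluxOR II.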

[8] = target: Cytochrome P450 2D6 (Homo sapiens) (UniProt P10635); assay: Cytochrome P450 Family 2 Subfamily D Member 6 (CYP2D6) small molecule antagonists: luciferase reporter qHTS assay (AID 1671196); further: nearly all actives have a fitted effect of over 50% in size; further: potency means the concentration at half of the fitted maximal effect
Sequence of Cytochrome P450 2D6 (Homo sapiens) (P10635 whole entry, looked up): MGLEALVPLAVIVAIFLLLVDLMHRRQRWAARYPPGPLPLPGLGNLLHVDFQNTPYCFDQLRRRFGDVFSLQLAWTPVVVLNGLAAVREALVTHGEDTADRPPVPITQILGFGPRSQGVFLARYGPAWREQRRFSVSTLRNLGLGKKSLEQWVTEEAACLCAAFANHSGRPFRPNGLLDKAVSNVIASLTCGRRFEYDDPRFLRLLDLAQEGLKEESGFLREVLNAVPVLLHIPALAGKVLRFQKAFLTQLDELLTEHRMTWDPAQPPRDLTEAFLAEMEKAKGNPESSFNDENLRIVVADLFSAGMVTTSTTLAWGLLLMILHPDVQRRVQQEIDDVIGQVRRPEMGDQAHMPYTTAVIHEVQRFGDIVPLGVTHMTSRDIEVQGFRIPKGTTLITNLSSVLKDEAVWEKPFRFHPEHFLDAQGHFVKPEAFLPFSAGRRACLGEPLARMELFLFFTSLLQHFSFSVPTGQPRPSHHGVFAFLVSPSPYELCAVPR
Outline: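 Each well received CYP2D6 with its proluciferin substrate and chemical, sat 10 min, then got NADPH regeneration solution for 1 h at room temperature. Luminescence in RLU served as the activity measure.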

[9] = target: Cytochrome P450 2C19 (Homo sapiens) (UniProt P33261); assay: Cytochrome P450 Family 2 Subfamily C Member 19 (CYP2C19) small molecule antagonists: luciferase reporter qHTS assay (AID 1671197); further: nearly all actives have a fitted effect of over 65% in size; further: potency means the concentration at half of the fitted maximal effect
Sequence of Cytochrome P450 2C19 (Homo sapiens) (P33261 whole entry, looked up): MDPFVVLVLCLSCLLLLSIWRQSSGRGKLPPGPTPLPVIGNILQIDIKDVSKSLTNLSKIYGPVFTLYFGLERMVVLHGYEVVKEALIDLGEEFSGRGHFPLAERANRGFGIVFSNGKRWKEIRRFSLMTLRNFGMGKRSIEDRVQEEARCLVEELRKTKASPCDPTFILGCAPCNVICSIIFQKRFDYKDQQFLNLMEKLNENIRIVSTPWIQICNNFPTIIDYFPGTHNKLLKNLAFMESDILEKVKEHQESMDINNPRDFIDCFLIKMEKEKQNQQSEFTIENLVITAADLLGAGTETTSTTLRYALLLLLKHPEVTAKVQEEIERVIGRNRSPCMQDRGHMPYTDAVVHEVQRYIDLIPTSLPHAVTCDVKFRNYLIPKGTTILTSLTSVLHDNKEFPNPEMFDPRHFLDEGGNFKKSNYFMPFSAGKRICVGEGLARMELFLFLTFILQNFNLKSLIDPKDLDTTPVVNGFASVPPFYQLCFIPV
Outline: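 P450-Glo CYP2C19 system: enzyme-substrate mix with compound 10 min at room temperature, then NADPH regeneration solution, 1 h at 37C. Proluciferin-to-luciferin conversion detected by luminescence after 20 min with detection reagent; ketoconazole as positive control.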

[10] = target: Cytochrome P450 1A2 (Homo sapiens) (UniProt P05177); assay: Cytochrome P450 Family 1 Subfamily A Member 2 (CYP1A2) small molecule antagonists: luciferase reporter qHTS assay (AID 1671199); further: nearly all actives have a fitted effect of over 50% in size; further: potency means the concentration at half of the fitted maximal effect
Sequence of Cytochrome P450 1A2 (Homo sapiens) (P05177 whole entry, looked up): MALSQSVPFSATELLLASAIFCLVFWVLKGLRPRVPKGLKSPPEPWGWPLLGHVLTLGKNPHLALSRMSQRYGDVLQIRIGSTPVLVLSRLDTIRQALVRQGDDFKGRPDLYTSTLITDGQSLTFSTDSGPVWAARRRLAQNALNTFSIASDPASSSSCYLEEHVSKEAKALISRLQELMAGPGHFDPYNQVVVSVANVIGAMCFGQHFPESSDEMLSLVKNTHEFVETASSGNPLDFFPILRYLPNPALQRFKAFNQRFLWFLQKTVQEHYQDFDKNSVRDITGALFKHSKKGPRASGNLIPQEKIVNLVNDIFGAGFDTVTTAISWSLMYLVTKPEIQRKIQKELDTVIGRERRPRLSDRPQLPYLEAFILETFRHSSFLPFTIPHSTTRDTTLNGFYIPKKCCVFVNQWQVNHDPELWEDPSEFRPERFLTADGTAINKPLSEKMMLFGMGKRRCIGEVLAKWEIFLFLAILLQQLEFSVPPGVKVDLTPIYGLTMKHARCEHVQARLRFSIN
Outline: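 Enzymatic CYP1A2 assay, human, luminescent: 10 min compound–enzyme–substrate preincubation, 1 h NADPH-dependent turnover, 20 min detection step, room temperature throughout. Reduced light indicates lower CYP1A2 activity.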

[11] = target: Cytochrome P450 3A4 (Homo sapiens) (UniProt P08684); assay: Cytochrome P450 Family 3 Subfamily A Member 4 (CYP3A4) small molecule antagonists: luciferase reporter qHTS assay (AID 1671201)
Sequence of Cytochrome P450 3A4 (Homo sapiens) (P08684 whole entry, looked up): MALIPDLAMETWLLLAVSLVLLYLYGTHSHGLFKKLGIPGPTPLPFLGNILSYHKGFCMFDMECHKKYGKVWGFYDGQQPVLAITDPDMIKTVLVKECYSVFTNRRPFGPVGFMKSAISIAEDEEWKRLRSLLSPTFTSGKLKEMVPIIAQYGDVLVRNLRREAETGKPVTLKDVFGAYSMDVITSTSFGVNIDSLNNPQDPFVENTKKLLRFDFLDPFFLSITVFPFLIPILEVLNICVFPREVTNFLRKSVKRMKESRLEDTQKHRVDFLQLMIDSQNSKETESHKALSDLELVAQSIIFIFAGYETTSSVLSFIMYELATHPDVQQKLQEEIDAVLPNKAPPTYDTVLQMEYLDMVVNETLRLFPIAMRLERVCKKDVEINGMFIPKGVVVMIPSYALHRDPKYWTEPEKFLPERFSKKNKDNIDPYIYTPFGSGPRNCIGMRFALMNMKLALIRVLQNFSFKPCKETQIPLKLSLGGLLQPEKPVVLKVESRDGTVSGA
Outline: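 Proluciferin-to-luciferin conversion by CYP3A4, NADPH-regenerated, 1 h RT; luminescence read as RLU. Ketoconazole as control.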

[12] = target: Nuclear receptor subfamily 1 group I member 2 (Rattus norvegicus) (UniProt Q9R1A7); assay: Rat pregnane X receptor (rPXR) activation by small molecules, qHTS assay (AID 1346983); conditions: rPXR luciferase reporter cells, One-Glo luminescence, 24 h; hits give high values; further: nearly all actives have a fitted effect of over 20% in size
Sequence of Nuclear receptor subfamily 1 group I member 2 (Rattus norvegicus) (Q9R1A7 whole entry, looked up): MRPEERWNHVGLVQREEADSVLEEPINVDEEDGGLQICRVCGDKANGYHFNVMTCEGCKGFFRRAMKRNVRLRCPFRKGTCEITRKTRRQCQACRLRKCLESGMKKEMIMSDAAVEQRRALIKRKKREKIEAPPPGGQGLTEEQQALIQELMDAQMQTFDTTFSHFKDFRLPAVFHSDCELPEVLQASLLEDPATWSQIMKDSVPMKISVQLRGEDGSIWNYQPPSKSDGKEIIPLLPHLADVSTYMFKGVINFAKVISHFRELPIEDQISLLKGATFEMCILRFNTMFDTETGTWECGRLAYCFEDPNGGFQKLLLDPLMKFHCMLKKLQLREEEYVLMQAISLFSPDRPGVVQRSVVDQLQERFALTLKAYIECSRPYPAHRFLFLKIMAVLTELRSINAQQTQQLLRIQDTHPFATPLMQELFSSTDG
Outline: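 Luminescent readout (One-Glo luciferase, 30 min room temperature) followed 24 hr compound treatment at 37 C of rPXR cells plated 2,000 per well and preincubated 5hr; qHTS format with compounds delivered in DMSO.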

[13] = target: Nuclear receptor subfamily 1 group I member 2 (Homo sapiens) (UniProt O75469); assay: CYP3A4 induction through human pregnane X receptor (PXR) by small molecules, qHTS assay (AID 1346984); further: nearly all actives have a fitted effect of over 40% in size; further: potency means the concentration at half of the fitted maximal effect
Outline: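 Readings come from a luciferase reporter: DPX-2 cells, which are HepG2 cotransfected with PXR and a CYP3A4-promoter construct, were exposed to test compounds for 24 h at 37C before One-Glo detection.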

[14] = target: Nuclear receptor subfamily 1 group I member 2 (Homo sapiens) (UniProt O75469); assay: Human pregnane X receptor (PXR) activation by small molecules, qHTS assay (AID 1346985); further: nearly all actives have a fitted effect of over 40% in size
Outline: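 DPX-2 cells (HepG2 co-transfected with a PXR response element and a CYP3A4-promoter luciferase construct) were seeded at 2,000 per well, rested 5 hr at 37C, then exposed to DMSO-dissolved compounds for 24 hr. Activation was read as luciferase luminescence.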
On the % scale 0 is the no-effect control and ±100 the full control effect.

CO/N=C(/C(=O)N[C@@H]1C(=O)N2C(C(=O)OCOC(=O)C(C)(C)C)=C(C)CS[C@H]12)c1csc(N)n1
active: Potency [6] 11 µM
inactive: Potency [1] | Potency [2] | outcome [3] | Potency [4] | Potency [5] | Potency [7]

NC(=O)Nc1ccccc1
inactive: Potency [1] | Potency [2] | outcome [3] | Potency [4] | Potency [8] | Potency [9] | Potency [6] | Potency [10] | Potency [7] | Potency [11]

CCOC(=O)c1c(C)n(C)c2ccc(O)cc12
inactive: Potency [1] | Potency [2] | outcome [3] | Potency [4] | max activation [12] -1.63% | Potency [13] | Potency [14] | Potency [7]
active: Potency [9] 7.76 µM | Potency [10] 0.512 µM

CC[N+](C)(C)c1cccc(O)c1
inactive: Potency [1] | Potency [2] | outcome [3] | Potency [4] | max activation [12] -3.46% | Potency [8] | Potency [9] | Potency [6] | Potency [10] | Potency [7] | Potency [11]

CCN(CC)CCOCCOC(=O)C1(c2ccccc2)CCCC1
active: Potency [13] 12.6 µM
inactive: Potency [1] | Potency [2] | outcome [3] | Potency [4] | max activation [12] 0.476% | Potency [9] | Potency [6] | Potency [10] | Potency [7]

COC(=O)c1ccc(C)cc1C1=NC(C)(C(C)C)C(=O)N1 (stereo unspecified)
inactive: Potency [1] | Potency [2] | outcome [3] | Potency [4] | Potency [8] | Potency [9] | Potency [6] | Potency [10] | Potency [7]

Cc1cnc(NS(=O)(=O)c2ccc(N)cc2)nc1
inactive: Potency [1] | Potency [2] | outcome [3] | Potency [4] | Potency [8] | Potency [9] | Potency [6] | Potency [10] | Potency [7] | Potency [11]

O=c1n(CCO)c(=O)n(CCO)c(=O)n1CCO
inactive: Potency [1] | Potency [2] | outcome [3] | Potency [4] | Potency [8] | Potency [9] | Potency [6] | Potency [10] | Potency [7] | Potency [11]

C=CCS(=O)(=O)O
inactive: Potency [1] | Potency [2] | outcome [3] | Potency [4] | Potency [8] | Potency [9] | Potency [6] | Potency [10] | Potency [7] | Potency [11]

COc1nc(N)nc2c1ncn2[C@@H]1O[C@H](CO)[C@@H](O)[C@@H]1O
active: Potency [10] 24.5 µM
inactive: Potency [1] | Potency [2] | outcome [3] | Potency [4] | Potency [8] | Potency [9] | Potency [6] | Potency [7] | Potency [11]

CCN1CCC[C@H]1CNC(=O)c1c(O)c(Cl)cc(Cl)c1OC
inactive: Potency [1] | Potency [2] | outcome [3] | Potency [4] | max activation [12] -0.579% | Potency [13] | Potency [9] | Potency [6] | Potency [7] | Potency [11]

O=c1[nH]c(=O)n([C@H]2C[C@H](O)[C@@H](CO)O2)cc1I
inactive: Potency [1] | Potency [2] | outcome [3] | Potency [4] | max activation [12] 6.42% | Potency [8] | Potency [9] | Potency [6] | Potency [10] | Potency [7] | Potency [11]

CCOC(=O)CCC(C)=O
inactive: Potency [1] | Potency [2] | outcome [3] | Potency [4] | Potency [8] | Potency [9] | Potency [6] | Potency [10] | Potency [7] | Potency [11]

NS(=O)(=O)c1cc(C(=O)O)cc(N2CCCC2)c1Oc1ccccc1
inactive: Potency [1] | Potency [2] | outcome [3] | Potency [4] | max activation [12] 1.61% | Potency [13] | Potency [14] | Potency [8] | Potency [9] | Potency [6] | Potency [10] | Potency [7] | Potency [11]

Nc1cc(=O)[nH]c(N)n1
inactive: Potency [1] | Potency [2] | outcome [3] | Potency [4] | Potency [8] | Potency [9] | Potency [6] | Potency [10] | Potency [7] | Potency [11]

CC(C)c1cc2c(cc1S(=O)(=O)O)[C@@]1(C)CCC[C@@](C)(C(=O)O)[C@@H]1CC2
inactive: Potency [1] | Potency [2] | outcome [3] | Potency [4] | max activation [12] 2.4% | Potency [13] | Potency [14] | Potency [8] | Potency [9] | Potency [6] | Potency [7] | Potency [11]

NC(CSCC(=O)O)C(=O)O (stereo unspecified)
inactive: Potency [1] | Potency [2] | outcome [3] | Potency [4] | max activation [12] -3.73% | Potency [13] | Potency [14] | Potency [8] | Potency [9] | Potency [6] | Potency [7] | Potency [11]

Cc1nc2c([nH]1)c(=O)n(C)c(=O)n2Cc1ccco1
inactive: Potency [1] | Potency [2] | outcome [3] | Potency [4] | Potency [5] | Potency [9] | Potency [6] | Potency [7] | Potency [11]

CCCCOCCOCCOCc1cc2c(cc1CCC)OCO2
inactive: Potency [1] | Potency [2] | outcome [3] | Potency [4] | max activation [12] -0.229%

CN(C)CCCSc1ccccc1NC(=O)/C=C/c1ccccc1
inactive: Potency [1] | Potency [2] | outcome [3] | Potency [4] | max activation [12] 2.69% | Potency [13] | Potency [6] | Potency [10] | Potency [7] | Potency [11]
active: Potency [8] 0.389 µM | Potency [9] 38.9 µM

CC(C)OC(=O)c1ccccc1
inactive: Potency [1] | Potency [2] | outcome [3] | Potency [4] | Potency [8] | Potency [9] | Potency [6] | Potency [10] | Potency [7] | Potency [11]
